The values that follow come from article PMC7862700, “An all-to-all approach to the identification of sequence-specific readers for epigenetic DNA modifications on cytosine”.

Assay in all cases: DAPPL (digital affinity profiling via proximity ligation, sequencing); 10 mM Tris-HCl pH 7.5, 50 mM NaCl, 1 mM DTT, 4% glycerol, room temperature, 30 min; GST-TFs on glutathione beads, 16-mer random dsDNA library, 0.1% formaldehyde crosslink after washing; high values mean tight binding
In one assay the target is T1, FEV (Homo sapiens, UniProt Q99581 1-238).
T1 sequence: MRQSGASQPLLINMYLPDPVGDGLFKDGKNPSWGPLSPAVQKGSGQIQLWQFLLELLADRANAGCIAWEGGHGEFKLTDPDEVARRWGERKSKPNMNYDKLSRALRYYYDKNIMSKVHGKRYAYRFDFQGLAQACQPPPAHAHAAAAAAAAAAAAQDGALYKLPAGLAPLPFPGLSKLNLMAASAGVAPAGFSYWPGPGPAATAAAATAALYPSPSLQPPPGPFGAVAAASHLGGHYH
Conditions: protein: recombinant; tags: N-terminal GST; dsDNA, one strand shown. Summed up: (§1)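 In yeast, human transcription factors were expressed with a GST fusion, then pulled down on glutathione beads and given DNA barcodes. Pooled with a tag-only sample, they were exposed to 200 nmole of a 16-mer random double-stranded DNA library (Tris/NaCl/DTT/glycerol buffer, room temperature, 30 min), washed, crosslinked with 0.1% formaldehyde, proximity-ligated using BsaI/T4 ligase for 1 h at 37 °C, PCR-amplified and read on an Illumina NextSeq500. Each hexamer's frequency of reads for a factor, divided by the matching frequency for the tag-only sample, gives the binding signal.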

Another assay addresses ETV5 (Homo sapiens, UniProt P41161 1-510). Conditions: protein: recombinant; tags: N-terminal GST; dsDNA, one strand shown. Summed up: as §1
The target of a further assay is HSF1 (Homo sapiens, UniProt Q00613 1-529). Conditions: protein: recombinant; tags: N-terminal GST; chain copies: 3; dsDNA, one strand shown. Put shortly: as §1
The target of another assay is T2, SPIC (Homo sapiens, UniProt Q8N5J4 1-248).
T2 sequence: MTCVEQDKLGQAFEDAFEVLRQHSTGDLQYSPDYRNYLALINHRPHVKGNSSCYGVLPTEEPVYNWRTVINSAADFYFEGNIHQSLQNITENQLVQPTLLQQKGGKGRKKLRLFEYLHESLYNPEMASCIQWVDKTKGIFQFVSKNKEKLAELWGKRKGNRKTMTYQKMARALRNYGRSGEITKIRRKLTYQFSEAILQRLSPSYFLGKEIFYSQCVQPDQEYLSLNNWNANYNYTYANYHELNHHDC
The conditions noted are these: protein: recombinant; tags: N-terminal GST; dsDNA, one strand shown. Put shortly:
as §1

The target in the next assay is ELF4 (Homo sapiens, UniProt Q99607 1-663). The conditions noted are these: protein: recombinant; tags: N-terminal GST; dsDNA, one strand shown. Summed up: as §1
Another assay has as its target T3, ELK4 (Homo sapiens, UniProt P28324-2 1-405).
T3 sequence: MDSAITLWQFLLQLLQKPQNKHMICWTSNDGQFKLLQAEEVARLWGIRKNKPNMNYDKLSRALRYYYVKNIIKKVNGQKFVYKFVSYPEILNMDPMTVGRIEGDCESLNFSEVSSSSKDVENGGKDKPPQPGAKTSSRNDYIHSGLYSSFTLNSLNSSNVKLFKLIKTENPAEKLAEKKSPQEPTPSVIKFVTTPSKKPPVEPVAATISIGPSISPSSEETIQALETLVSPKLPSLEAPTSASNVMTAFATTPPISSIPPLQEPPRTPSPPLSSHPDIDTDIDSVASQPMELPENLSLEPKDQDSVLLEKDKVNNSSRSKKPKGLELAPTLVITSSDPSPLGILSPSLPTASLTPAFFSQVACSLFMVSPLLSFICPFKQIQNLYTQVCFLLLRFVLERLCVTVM
Conditions: protein: recombinant; tags: N-terminal GST; dsDNA, one strand shown. Put shortly:
as §1

The next assay addresses T4, ETV2 (Homo sapiens, UniProt O00321 1-342).
T4 sequence: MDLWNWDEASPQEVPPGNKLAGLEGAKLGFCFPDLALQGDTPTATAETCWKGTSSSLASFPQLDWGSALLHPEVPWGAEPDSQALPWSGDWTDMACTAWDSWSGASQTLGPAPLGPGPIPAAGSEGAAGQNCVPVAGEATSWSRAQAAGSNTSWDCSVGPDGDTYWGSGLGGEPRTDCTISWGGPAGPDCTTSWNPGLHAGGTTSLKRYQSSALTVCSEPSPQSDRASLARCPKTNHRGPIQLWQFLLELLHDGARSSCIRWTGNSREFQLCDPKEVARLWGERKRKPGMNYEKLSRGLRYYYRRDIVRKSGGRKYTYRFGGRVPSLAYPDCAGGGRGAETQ
Conditions: protein: recombinant; tags: N-terminal GST; dsDNA, one strand shown. Summed up: as §1

The next assay addresses T5, ELF3 (Homo sapiens, UniProt P78545 1-371).
T5 sequence: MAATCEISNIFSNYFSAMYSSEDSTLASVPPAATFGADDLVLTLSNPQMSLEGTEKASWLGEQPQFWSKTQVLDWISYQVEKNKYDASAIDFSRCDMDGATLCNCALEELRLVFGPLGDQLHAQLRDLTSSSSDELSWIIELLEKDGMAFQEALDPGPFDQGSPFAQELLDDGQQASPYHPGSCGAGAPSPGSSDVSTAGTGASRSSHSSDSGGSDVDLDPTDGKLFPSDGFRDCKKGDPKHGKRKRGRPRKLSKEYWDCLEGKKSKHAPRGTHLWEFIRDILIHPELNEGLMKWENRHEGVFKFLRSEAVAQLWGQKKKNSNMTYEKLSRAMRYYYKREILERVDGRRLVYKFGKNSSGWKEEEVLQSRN
Conditions: protein: recombinant; tags: N-terminal GST; dsDNA, one strand shown. Put shortly:
as §1

The target of a further assay is CRX (Homo sapiens, UniProt O43186 1-299). Conditions: protein: recombinant; tags: N-terminal GST; dsDNA, one strand shown. Put shortly: as §1
For another assay, the target named is ETV1 (Homo sapiens, UniProt P50549 1-477). The conditions noted are these: protein: recombinant; tags: N-terminal GST; dsDNA, one strand shown. Put shortly: as §1
ETV1, sequence (P50549 whole entry): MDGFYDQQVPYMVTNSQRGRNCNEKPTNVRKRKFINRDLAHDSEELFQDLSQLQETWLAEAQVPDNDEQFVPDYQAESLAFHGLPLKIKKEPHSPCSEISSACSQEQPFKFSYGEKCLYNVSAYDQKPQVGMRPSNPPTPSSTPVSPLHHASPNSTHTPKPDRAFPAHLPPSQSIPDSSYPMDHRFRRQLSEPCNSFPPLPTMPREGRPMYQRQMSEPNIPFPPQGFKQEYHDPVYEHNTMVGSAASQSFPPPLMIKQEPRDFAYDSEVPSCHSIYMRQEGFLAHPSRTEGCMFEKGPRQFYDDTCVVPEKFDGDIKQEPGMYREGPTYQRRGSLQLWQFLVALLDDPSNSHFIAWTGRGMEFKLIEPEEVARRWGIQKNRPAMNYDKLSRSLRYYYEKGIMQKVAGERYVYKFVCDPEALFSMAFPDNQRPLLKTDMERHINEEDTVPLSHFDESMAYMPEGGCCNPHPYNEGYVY

CRX, sequence (O43186 whole entry): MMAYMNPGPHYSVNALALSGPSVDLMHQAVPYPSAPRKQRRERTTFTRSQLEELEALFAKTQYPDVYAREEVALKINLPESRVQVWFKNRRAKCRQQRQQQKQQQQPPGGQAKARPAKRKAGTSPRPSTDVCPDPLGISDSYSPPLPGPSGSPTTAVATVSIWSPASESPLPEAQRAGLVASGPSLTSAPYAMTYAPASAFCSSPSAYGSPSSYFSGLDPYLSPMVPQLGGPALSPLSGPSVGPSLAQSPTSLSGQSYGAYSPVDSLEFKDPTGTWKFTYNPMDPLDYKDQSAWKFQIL
ELF4, sequence (Q99607 whole entry): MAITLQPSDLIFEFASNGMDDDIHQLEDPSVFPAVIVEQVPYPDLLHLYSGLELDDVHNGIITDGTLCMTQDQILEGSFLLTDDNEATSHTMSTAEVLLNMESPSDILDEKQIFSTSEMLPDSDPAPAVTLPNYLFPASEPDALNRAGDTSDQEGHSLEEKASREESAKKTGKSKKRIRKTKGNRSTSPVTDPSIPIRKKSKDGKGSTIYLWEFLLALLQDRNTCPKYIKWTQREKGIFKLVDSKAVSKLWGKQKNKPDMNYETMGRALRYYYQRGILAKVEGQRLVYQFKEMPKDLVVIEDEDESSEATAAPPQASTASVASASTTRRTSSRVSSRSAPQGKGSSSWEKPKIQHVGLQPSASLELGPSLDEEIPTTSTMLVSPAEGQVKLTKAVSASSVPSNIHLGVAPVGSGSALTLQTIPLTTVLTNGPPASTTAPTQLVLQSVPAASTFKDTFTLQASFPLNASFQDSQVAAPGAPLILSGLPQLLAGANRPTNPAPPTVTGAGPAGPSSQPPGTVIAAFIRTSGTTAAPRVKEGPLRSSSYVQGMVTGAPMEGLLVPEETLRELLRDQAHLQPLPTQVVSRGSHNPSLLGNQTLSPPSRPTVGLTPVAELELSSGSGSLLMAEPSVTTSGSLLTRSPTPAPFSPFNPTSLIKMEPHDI
ETV5, sequence (P41161 whole entry): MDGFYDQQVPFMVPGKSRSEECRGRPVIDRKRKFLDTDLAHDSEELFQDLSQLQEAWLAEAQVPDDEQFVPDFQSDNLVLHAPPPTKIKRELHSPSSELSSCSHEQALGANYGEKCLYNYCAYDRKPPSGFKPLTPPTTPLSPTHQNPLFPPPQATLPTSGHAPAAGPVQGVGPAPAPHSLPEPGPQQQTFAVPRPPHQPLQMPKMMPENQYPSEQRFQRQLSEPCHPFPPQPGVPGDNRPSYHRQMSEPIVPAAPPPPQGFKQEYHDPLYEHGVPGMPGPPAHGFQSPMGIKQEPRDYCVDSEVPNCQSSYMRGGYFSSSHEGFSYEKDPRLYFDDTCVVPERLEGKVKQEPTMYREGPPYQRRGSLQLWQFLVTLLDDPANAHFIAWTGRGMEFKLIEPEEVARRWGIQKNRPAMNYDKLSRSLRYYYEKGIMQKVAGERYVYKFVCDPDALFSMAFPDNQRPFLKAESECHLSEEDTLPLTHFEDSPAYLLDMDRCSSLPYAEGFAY
HSF1, sequence (Q00613 whole entry): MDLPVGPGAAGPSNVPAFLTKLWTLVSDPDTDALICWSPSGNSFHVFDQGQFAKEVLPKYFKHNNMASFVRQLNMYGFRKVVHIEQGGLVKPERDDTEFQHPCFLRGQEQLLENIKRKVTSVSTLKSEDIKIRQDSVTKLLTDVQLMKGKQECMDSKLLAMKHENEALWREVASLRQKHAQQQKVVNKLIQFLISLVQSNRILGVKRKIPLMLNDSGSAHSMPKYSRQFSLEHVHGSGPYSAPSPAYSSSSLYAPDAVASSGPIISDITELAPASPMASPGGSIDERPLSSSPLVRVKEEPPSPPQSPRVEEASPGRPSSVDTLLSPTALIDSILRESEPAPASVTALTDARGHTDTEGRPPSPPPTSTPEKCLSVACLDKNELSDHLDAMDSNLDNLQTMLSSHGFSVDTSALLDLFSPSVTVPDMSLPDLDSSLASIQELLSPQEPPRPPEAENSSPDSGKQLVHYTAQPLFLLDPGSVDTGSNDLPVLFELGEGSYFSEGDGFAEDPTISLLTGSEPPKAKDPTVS

As for ACTTAC, the binding signal is 1.09 fold enrichment (6-mer frequency, TF over GST control) with FEV; 1.17 fold enrichment (6-mer frequency, TF over GST control) with ETV5; 1.15 fold enrichment (6-mer frequency, TF over GST control) with HSF1; 1.1 fold enrichment (6-mer frequency, TF over GST control) with SPIC; 1.24 fold enrichment (6-mer frequency, TF over GST control) in the assay with ELF4; 1.12 fold enrichment (6-mer frequency, TF over GST control) with ELK4. Moreover, the binding signal with ETV2 is 1.06 fold enrichment (6-mer frequency, TF over GST control); with ELF3, 1.23 fold enrichment (6-mer frequency, TF over GST control); with CRX, 1.42 fold enrichment (6-mer frequency, TF over GST control); with ETV1, 1.16 fold enrichment (6-mer frequency, TF over GST control).

For TTTGGA, the binding signal was 1.2 fold enrichment (6-mer frequency, TF over GST control) with FEV; 1.21 fold enrichment (6-mer frequency, TF over GST control) in the assay with ETV5; 1.48 fold enrichment (6-mer frequency, TF over GST control) with HSF1; 1.28 fold enrichment (6-mer frequency, TF over GST control) with SPIC; 1.12 fold enrichment (6-mer frequency, TF over GST control) in the assay with ELF4; 1.14 fold enrichment (6-mer frequency, TF over GST control) with ELK4. For the same sequence, the binding signal with ETV2 is 1.22 fold enrichment (6-mer frequency, TF over GST control); with ELF3, 1.13 fold enrichment (6-mer frequency, TF over GST control); in the assay with CRX it was 1.48 fold enrichment (6-mer frequency, TF over GST control); with ETV1, 1.24 fold enrichment (6-mer frequency, TF over GST control).

As to ACCTCC, the binding signal in the assay with FEV is 1.42 fold enrichment (6-mer frequency, TF over GST control); with ETV5, 1.43 fold enrichment (6-mer frequency, TF over GST control); with HSF1, 1.11 fold enrichment (6-mer frequency, TF over GST control); with SPIC it was 1.45 fold enrichment (6-mer frequency, TF over GST control); with ELF4 it was 1.44 fold enrichment (6-mer frequency, TF over GST control); with ELK4, 1.45 fold enrichment (6-mer frequency, TF over GST control). The binding signal with ETV2 was 1.4 fold enrichment (6-mer frequency, TF over GST control); with ELF3 it was 1.14 fold enrichment (6-mer frequency, TF over GST control); in the assay with CRX it was 1.08 fold enrichment (6-mer frequency, TF over GST control); with ETV1, 1.4 fold enrichment (6-mer frequency, TF over GST control).

As for TTCACC, the binding signal is 1.39 fold enrichment (6-mer frequency, TF over GST control) with FEV; 1.33 fold enrichment (6-mer frequency, TF over GST control) with ETV5; 1.14 fold enrichment (6-mer frequency, TF over GST control) in the assay with HSF1; 1.34 fold enrichment (6-mer frequency, TF over GST control) with SPIC; 1.44 fold enrichment (6-mer frequency, TF over GST control) with ELF4; 1.36 fold enrichment (6-mer frequency, TF over GST control) in the assay with ELK4. In addition, the binding signal with ETV2 was 1.36 fold enrichment (6-mer frequency, TF over GST control); with ELF3 it was 1.57 fold enrichment (6-mer frequency, TF over GST control); in the assay with CRX, 1.17 fold enrichment (6-mer frequency, TF over GST control); with ETV1, 1.4 fold enrichment (6-mer frequency, TF over GST control).

With AATCCG, the binding signal in the assay with FEV is 2.44 fold enrichment (6-mer frequency, TF over GST control); with ETV5, 1.65 fold enrichment (6-mer frequency, TF over GST control); with HSF1, 2.09 fold enrichment (6-mer frequency, TF over GST control); with SPIC, 1.48 fold enrichment (6-mer frequency, TF over GST control); with ELF4 it was 1.46 fold enrichment (6-mer frequency, TF over GST control); with ELK4, 1.33 fold enrichment (6-mer frequency, TF over GST control). The binding signal in the assay with ETV2 is 1.47 fold enrichment (6-mer frequency, TF over GST control); in the assay with ELF3 it was 1.32 fold enrichment (6-mer frequency, TF over GST control); in the assay with CRX, 3.2 fold enrichment (6-mer frequency, TF over GST control); with ETV1, 1.43 fold enrichment (6-mer frequency, TF over GST control).

With ATATAT, the binding signal is 1.41 fold enrichment (6-mer frequency, TF over GST control) with FEV; 1.42 fold enrichment (6-mer frequency, TF over GST control) with ETV5; 1.31 fold enrichment (6-mer frequency, TF over GST control) with HSF1; 1.51 fold enrichment (6-mer frequency, TF over GST control) with SPIC; 1.38 fold enrichment (6-mer frequency, TF over GST control) in the assay with ELF4; 1.55 fold enrichment (6-mer frequency, TF over GST control) with ELK4. The binding signal with ETV2 was 1.31 fold enrichment (6-mer frequency, TF over GST control); with ELF3, 1.64 fold enrichment (6-mer frequency, TF over GST control); with CRX it was 1.46 fold enrichment (6-mer frequency, TF over GST control); in the assay with ETV1, 1.33 fold enrichment (6-mer frequency, TF over GST control).

As for TATAGA, the binding signal was 1.04 fold enrichment (6-mer frequency, TF over GST control) with FEV; 1.08 fold enrichment (6-mer frequency, TF over GST control) in the assay with ETV5; 1.52 fold enrichment (6-mer frequency, TF over GST control) with HSF1; 1.04 fold enrichment (6-mer frequency, TF over GST control) with SPIC; 1.09 fold enrichment (6-mer frequency, TF over GST control) with ELF4; 1 fold enrichment (6-mer frequency, TF over GST control) in the assay with ELK4. Further, the binding signal with ETV2 was 1.08 fold enrichment (6-mer frequency, TF over GST control); in the assay with ELF3, 1.17 fold enrichment (6-mer frequency, TF over GST control); with CRX, 1.45 fold enrichment (6-mer frequency, TF over GST control); with ETV1, 1.13 fold enrichment (6-mer frequency, TF over GST control).
